The values that follow come from the supplement of paper PMC6555819.

Common to all, as to assay: PBM binding z-score (relative to random genomic background probes); higher = stronger binding; sequences stand for … in GC…GCGATTGACAGCGTAGAATGAAGG
The subject of assay [1] is RARb homodimer (NR concentration 270 nM). The essentials: (§1)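 Custom Agilent 4×180K protein-binding microarrays carried double-stranded probes. Their 34-nt variable regions held direct-repeat seeds, single-nucleotide variants, half-site ablations and random human genomic background sequences. Arrays were incubated 1 h with ligand-free nuclear receptor dimers in PBS pH 7.4, 2% milk, 0.02% Triton X-100, 1 mM DTT, 0.2 mg/mL BSA and 0.4 mg/ml salmon testes DNA. Antibodies against each partner (one per run) detected binding, and scanned fluorescence was regression-normalized. Binding z-scores use random background probes as reference.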

The subject of assay [2] is RARg:RXRa (NR concentration 270 nM, RXRa partner concentration 90 nM). The procedure, abridged: as §1
For assay [3], the system named is RARg homodimer (NR concentration 270 nM). The procedure, abridged:
as §1

The test system of assay [4] is RXRa DBDmut IVT, anti-RXR (DBD mutation: RXRa K156A/R161A, NR concentration 90 nM). The essentials: as §1
The subject of assay [5] is RXRa homodimer (NR concentration 180 nM). The essentials:
as §1

Assay [6] relates to THRa:RXRa (NR concentration 90 nM, RXRa partner concentration 90 nM). The essentials:
as §1

The subject of assay [7] is THRa homodimer (NR concentration 90 nM). The essentials:
as §1

For assay [8], the system named is VDR homodimer (NR concentration 270 nM). The essentials:
as §1

With CCTTACGGGTCACCAGGTTATAGCACGACGAGCG, the PBM binding z-score is 3.75 in assay [1]; 5.68 in assay [2]; 5.33 in assay [3]; 0.805 in assay [4]; 6.06 in assay [5]; 3.45 in assay [6]. The PBM binding z-score in assay [7] is 0.878; in assay [8] it was 1.09.
Consider ATCGAAAGGTGGAGGTGAGTATAGAGAAAGGGAA, for which the PBM binding z-score in assay [1] was 1.16; in assay [2], 0.536; in assay [3], 0.711; in assay [4] it was -0.665; in assay [5] it was 0.164; in assay [6], 0.67. In addition, the PBM binding z-score worked out at 0.48 in assay [7] and 0.297 in assay [8].
With TCTATTAGCTGAAGGGCAACCGACGAGTCCGTTT, the PBM binding z-score in assay [1] was 0.986; in assay [2], 0.404; in assay [3], 0.211; in assay [4] it was 0.755; in assay [5] it was 0.365; in assay [6] it was -0.0875. The PBM binding z-score in assay [7] is -0.551; in assay [8], 0.695.
Take GCTGCTAGGTCAGGTTGGTCAGCTACCGGGTACG: the PBM binding z-score was 2.79 in assay [1]; 2.17 in assay [2]; 3.73 in assay [3]; 0.371 in assay [4]; 0.808 in assay [5]; 1.76 in assay [6]. The PBM binding z-score in assay [7] turned out to be 0.717; in assay [8], 0.476.
For TCTATTAGTTGAATGGCAACCGACGAGTCCGTTT, the PBM binding z-score in assay [1] was 0.038; in assay [2], 0.299; in assay [3], 0.139; in assay [4] it was 1.73; in assay [5], 0.383; in assay [6], -0.116. Further, the PBM binding z-score in assay [7] worked out at 0.299; in assay [8], 1.28.
As to ATATGTAGGTTACACCCGGGTCATTCAGGCTATG, the PBM binding z-score in assay [1] was 3.06; in assay [2], 3.97; in assay [3], 2.06; in assay [4], 0.528; in assay [5], 3.23; in assay [6], 3.77. Further, the PBM binding z-score in assay [7] turned out to be 2.45; in assay [8] it was 2.67.
For ATCTCTAGGGAAAGTTCAGTGAAAGATCGATAGA, the PBM binding z-score in assay [1] turned out to be 2.2; in assay [2], 2.01; in assay [3] it was 2.11; in assay [4], 1.12; in assay [5] it was 1.21; in assay [6], 0.605. In addition, the results for the PBM binding z-score in assay [7] and in assay [8] were 0.0589 and 1.68, respectively.
CAAACTAGGTCACGAAAGGCCAAAGTCGAATGAC: the PBM binding z-score in assay [1] came to 4.29; in assay [2], 5.29; in assay [3], 5.81; in assay [4], 2.01; in assay [5] it was 3.94; in assay [6] it was 4.33. For the same sequence, the PBM binding z-score in assay [7] was determined as 1.52; in assay [8], 1.
Turning to ATCTTTAGGTAACCAAGTTCAGTGAATGCCGAAC, the PBM binding z-score in assay [1] was found to be 1.55; in assay [2], 0.783; in assay [3], 1.04; in assay [4], 1.36; in assay [5], 0.709; in assay [6], 2.07. Further, the results for the PBM binding z-score in assay [7] and in assay [8] were 1.25 and 2.66, respectively.
On to CATACAGGGTCAGCTAGGCCGGAGTAGGGACGGC, for which the PBM binding z-score was 3 in assay [1]; 4.28 in assay [2]; 4.35 in assay [3]; 1.18 in assay [4]; 3.93 in assay [5]; 2.78 in assay [6]. In addition, the PBM binding z-score in assay [7] is 0.818; in assay [8], 0.84.
Turning to AGTCAAAGTTCACTAGGTAACGGAAGATTCAGCT, the PBM binding z-score in assay [1] came to 3.81; in assay [2], 5.03; in assay [3], 5.67; in assay [4], 4.26; in assay [5], 3.89; in assay [6], 2.04. Also, the PBM binding z-score in assay [7] amounted to 0.215; in assay [8], 3.71.
Consider ATCTCTAGGTAAGACTCAGTTCATTGAAGAACGC, for which the PBM binding z-score in assay [1] is 0.892; in assay [2], 0.375; in assay [3] it was 0.586; in assay [4], 1.31; in assay [5], 0.538; in assay [6] it was 1.58. For the same sequence, the figures for the PBM binding z-score in assay [7] and in assay [8] were 0.923 and 3.67, respectively.
Regarding TCATATAGGTAAAGGTGAAAGACGAACGATATGA, the PBM binding z-score in assay [1] is 0.974; in assay [2], 1.51; in assay [3] it was 1.34; in assay [4] it was 0.604; in assay [5], 1.85; in assay [6] it was 1.04. In addition, the PBM binding z-score in assay [7] is -0.601; in assay [8], -0.0355.
Turning to TCTTGTAGAGCAGCAGGTTAAGAAAGCTGGCCAA, the PBM binding z-score in assay [1] is -0.584; in assay [2], -0.394; in assay [3], -0.758; in assay [4] it was -0.623; in assay [5], -0.14; in assay [6] it was -0.0931. The figures for the PBM binding z-score in assay [7] and in assay [8] were -1.03 and -1.08, respectively.
